Experimental data reported in PubChem BioAssay (NCATS).
Several values for one entry are separate records, joined by “and”; a condition that tells them apart may be missing. Equal entries are not always repeated. Inconclusive results are not listed. Activity calls are given as the source filed them. Calls come from the whole dose curve; as a rule, active = well fitted curve in the direction sought with a large enough effect; inconclusive = small, poorly fitted or top-dose-only effect, or another doubt; inactive = no such curve, though single readings can be large; an effect the other way counts as inactive or inconclusive.

Assays:
MKL-1 = test: qHTS assay to identify novel small-molecules to repurpose for Merkel cell carcinoma treatment (AID 1296009); settings: MCC and control cell lines, CellTiter-Glo viability, 72 h; series mostly up to 46 µM; note: nearly all actives have a fitted effect of over 60% in size; note: potency is the fitted concentration of half-maximal effect
In short: (§1)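 qHTS format: cells treated with library compounds in DMSO across 8 (NPC) or 11 (MIPE) concentrations. Readout after 72 hr at 37 degree celsius was CellTiter-Glo luminescence.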

MKL-2 = test: as above; settings: MCC and control cell lines, CellTiter-Glo viability, 72 h; series mostly up to 46 µM
In short: as §1

UISO = test: as above; settings: MCC and control cell lines, CellTiter-Glo viability, 72 h; series mostly up to 46 µM
In short: as §1

WaGa = test: as above; settings: MCC and control cell lines, CellTiter-Glo viability, 72 h; series mostly up to 46 µM
In short: as §1

C33A = test: Primary qHTS to identify gynecologic anti-cancer compounds using libraries of approved drugs and bioactive compounds (AID 1345084); settings: Gynecologic cancer cell panel viability, ATPlite luminescence, 48 h; series mostly up to 57.5 µM; note: nearly all actives have a fitted effect of over 55% in size; note: potency is the fitted concentration of half-maximal effect
In short: (§2)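 Luminescence from the ATPlite ATP-monitoring reagent indicates viable cell number; lower signal means cytotoxicity. Cells received compound 16 h after seeding and were exposed for 48 h across five concentrations.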

CASKI = test: as above; settings: Gynecologic cancer cell panel viability, ATPlite luminescence, 48 h; series mostly up to 57.5 µM
In short: as §2

Es-2 = test: as above; settings: Gynecologic cancer cell panel viability, ATPlite luminescence, 48 h; series mostly up to 57.5 µM
In short: as §2

HeLa = test: as above; settings: Gynecologic cancer cell panel viability, ATPlite luminescence, 48 h; series mostly up to 57.5 µM
In short: as §2

Hek293T = test: as above; settings: Gynecologic cancer cell panel viability, ATPlite luminescence, 48 h, control line for the selectivity index; series mostly up to 57.5 µM
In short: as §2

JEG-3 = test: as above; settings: Gynecologic cancer cell panel viability, ATPlite luminescence, 48 h; series mostly up to 57.5 µM
In short: as §2

OV90 = test: as above; settings: Gynecologic cancer cell panel viability, ATPlite luminescence, 48 h; series mostly up to 57.5 µM
In short: as §2

PA-1 = test: as above; settings: Gynecologic cancer cell panel viability, ATPlite luminescence, 48 h; series mostly up to 57.5 µM
In short: as §2

SKOV3 = test: as above; settings: Gynecologic cancer cell panel viability, ATPlite luminescence, 48 h; series mostly up to 57.5 µM
In short: as §2

Tov-21-G = test: as above; settings: Gynecologic cancer cell panel viability, ATPlite luminescence, 48 h; series mostly up to 57.5 µM
In short: as §2

Tov112D = test: as above; settings: Gynecologic cancer cell panel viability, ATPlite luminescence, 48 h; series mostly up to 57.5 µM
In short: as §2

[1] = Drug repurposing screens with cells derived from glioblastoma tumor samples (AID 1345199); settings: GBM patient neurospheres viability, ATP luminescence, 48 h; note: nearly all actives have a fitted effect of over 40% in size
In short: (§3)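 Four patient lines of CD133+ GBM neurospheres were screened at several concentrations; hits were retested in those lines plus three slower-growing GBM lines, using 48-hour treatment and ATP-based viability.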

astro = test: as above; settings: viability, ATP luminescence, 48 h; series mostly up to 45.9 µM
In short: as §3

[2] = qHTS assay to identify inhibitors of the type 1 interferon - major histocompatibility complex class I in skeletal muscle: Counter screen cell viability and HiBit confirmation (AID 1347412); settings: iHSKM muscle cells + IFN-b, HiBiT or CellTiter-Glo, 24 h; note: nearly all actives have a fitted effect of over 60% in size; note: potency is the fitted concentration of half-maximal effect
In short: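 Human myoblast knock-in line, 4.0 ng/ml IFN-beta stimulation, 24 h compound treatment. Endpoints: HiBiT lytic luminescence (HLA-B level) and CellTiter Glo (ATP). Dosing 12 concentrations, 3-fold steps, 46 uM highest final.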

CAOV3 = test: Primary qHTS to identify gynecologic anti-cancer compounds using libraries of approved drugs and bioactive compounds (AID 1345084); settings: Gynecologic cancer cell panel viability, ATPlite luminescence, 48 h; series mostly up to 57.5 µM; note: nearly all actives have a fitted effect of over 55% in size; note: potency is the fitted concentration of half-maximal effect
In short: as §2

[3] = at 45.9 µM (top of the series), tumour line B
[4] = at 45.9 µM (top of the series), tumour line D
[5] = at 46.1 µM (top of the series), tumour line C
% is set by controls: 0 for no effect and ±100 for the full control effect.

O=C(NCCN1CCOCC1)c1ccc(Cl)cc1
inactive: Potency (MKL-1) | Potency (MKL-2) | Potency (UISO) | Potency (WaGa) | Potency (C33A) | Potency (CASKI) | Potency (Es-2) | Potency (HeLa) | Potency (Hek293T) | Potency (JEG-3) | Potency (OV90) | Potency (PA-1) | Potency (SKOV3) | Potency (Tov-21-G) | Potency (Tov112D) | activity, negative = cell killing [1, 3] -9.41% and -9.63% | activity, negative = cell killing [1, 4] -2.14% and -10.5% | activity, negative = cell killing [1, 5] -17.8% and -11.9% | Potency (astro)

O=C1NC(=O)C(c2ccccc2)(c2ccccc2)N1
inactive: Potency (MKL-1) | Potency (MKL-2) | Potency (UISO) | Potency (WaGa) | Potency (C33A) | Potency (CASKI) | Potency (Es-2) | Potency (HeLa) | Potency (Hek293T) | Potency (JEG-3) | Potency (OV90) | Potency (PA-1) | Potency (SKOV3) | Potency (Tov-21-G) | Potency (Tov112D) | activity, negative = cell killing [1, 3] -5.12% | activity, negative = cell killing [1, 4] -12.9% | activity, negative = cell killing ([1]; at 46 µM (top of the series), tumour line A) -29.6% | activity, negative = cell killing [1, 5] 10.5% | Potency (astro)

CN(C)C1CCN(C(=O)c2ccc(NC(=O)Nc3nc(N4CCOCC4)nc(N4CCOCC4)n3)cc2)CC1
active: Potency (MKL-1) 0.132 µM | Potency (MKL-2) 0.296 µM | Potency (UISO) 0.0264 µM | Potency (WaGa) 0.105 µM | Potency (C33A) 0.178 µM | Potency (CASKI) 0.141 µM | Potency (Es-2) 0.794 µM | Potency (HeLa) 0.794 µM | Potency (Hek293T) 0.891 µM | Potency (OV90) 0.141 µM | Potency (SKOV3) 0.1 µM

COc1cc(Nc2ncc(F)c(Nc3ccc4c(n3)NC(=O)C(C)(C)O4)n2)cc(OC)c1OC
active: Potency (CASKI) 11.2 µM | Potency (HeLa) 31.6 µM | Potency (SKOV3) 15.8 µM | Potency ([2]; HiBiT) 1.25 µM
inactive: Potency (MKL-1) | Potency (MKL-2) | Potency (UISO) | Potency (WaGa) | Potency (C33A) | Potency (Es-2) | Potency (Hek293T) | Potency (JEG-3) | activity change, negative = inhibition ([2]; Viability, at 45.9 µM (top of the series)) -9.37%

O=C1c2ccccc2-[n+]2ccc3c([nH]c4ccccc43)c21
active: Potency (MKL-1) 1.05 µM | Potency (MKL-2) 3.32 µM | Potency (UISO) 0.662 µM | Potency (WaGa) 2.35 µM | Potency ([2]; HiBiT) 1.57 µM | Potency ([2]; Viability) 2.22 µM

O=C(Nc1cccc(Br)c1)c1cccc(S(=O)(=O)N2CCCCCC2)c1
inactive: Potency (MKL-1) | Potency (MKL-2) | Potency (WaGa) | Potency (CAOV3) | Potency (HeLa) | Potency (JEG-3) | Potency (Tov-21-G) | Potency (Tov112D)
